Source: PubChem BioAssay
Rows were chosen to be rich in hits. Some 0.9% of all compounds tested hit in one or more screens of this group.
SRC3 TRFRET art: TR-FRET artefact, counter-screen to PPARgamma/SRC-3 agonist assay; PPARgamma/SRC-3 format; stronger effect = higher value; actives 0.39% (n = 99,000); TR-FRET ratio at 8 µM; AID 1048; in the data active = TR-FRET ratio above about 2000
PPARg SRC-1 ag: PPARgamma-driven SRC-1 recruitment agonism. P37231. PPARgamma-SRC-1 coactivator recruitment biochemical assay. activation, % at 8 µM. actives 0.41% (n = 200,000); in the data active = activation above about 19%;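 note: 0% = DMSO and 100% = reference agonist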
SRC2 TRFRET art: counter-screen for PPARgamma SRC-2 recruitment agonists: TR-FRET artefact; stronger effect = higher value; TR-FRET ratio at 8 µM; actives 0.4% (n = 200,000); AID 1049; in the data active = TR-FRET ratio above about 2000
PPARg SRC2 recr: promotes SRC-2 coactivator recruitment by human PPARgamma. activation, % at 8 µM. actives 0.34% (n = 200,000). AID 1032. PPARgamma LBD-SRC-2 recruitment, biochemical. P37231;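 note: 0% = vehicle and 100% = reference agonist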
SRC1 TRFRET art: flags TR-FRET format artefacts in PPARgamma SRC-1 recruitment agonist screen; TR-FRET detection artefact counter-screen, emission ratio; stronger effect = higher value; actives 0.34% (n = 99,000); TR-FRET ratio at 8 µM; in the data active = TR-FRET ratio above about 2300
PPARg SRC3 recr: agonists of human PPARgamma SRC-3 coactivator recruitment; P37231; biochemical PPARgamma/SRC-3 coactivator recruitment assay; activation, % at 8 µM; actives 0.26% (n = 200,000); AID 731; in the data active = activation above about 23%;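 note: 0% = DMSO and 100% = reference agonist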
PPARg SRC2 ag: confirmation of agonists of SRC-2 recruitment by human PPARgamma; shares compounds with PPARg SRC3 recr; biochemical SRC-2 recruitment by PPARgamma; activation, % at 8 µM; actives 52% (n = 790); AID 1297;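 note: 0% = vehicle alone and 100% = reference agonist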
PPARg SRC1 conf: human PPARgamma SRC-1 recruitment agonism, confirmation. shares compounds with PPARg SRC3 recr. PPARgamma–SRC-1 coactivator recruitment biochemical assay. activation, % at 8 µM. actives 43% (n = 790); in the data active = activation above about 20%;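 note: 0% = vehicle wells and 100% = reference agonist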
PPARg SRC3 conf: confirmation of agonists of SRC-3 recruitment by human PPARgamma. shares compounds with PPARg SRC3 recr. biochemical PPARgamma-SRC-3 coactivator recruitment, agonist mode. activation, % at 8 µM. actives 29% (n = 790). AID 1301; in the data active = activation above about 24%;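 note: 0% = vehicle wells and 100% = reference agonist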
The depositor's hits bear a star; x = no result shown. Cut-off read from the data, not from the text of the source, unless noted: active = activation above about 22%; inactive = the rest.

SMILES | SRC3 TRFRET art | PPARg SRC-1 ag | SRC2 TRFRET art | PPARg SRC2 recr | SRC1 TRFRET art | PPARg SRC3 recr | PPARg SRC2 ag | PPARg SRC1 conf | PPARg SRC3 conf
CC(C)c1ccc(NC(=O)c2ccc(NS(C)(=O)=O)cc2)cc1 | 1676 | 4.5 | 1742 | -1.8 | 1972 | 3.0 | x | x | x
COC(=O)c1nnn(-c2ccccc2)c1N | x | -1.1 | 1453 | 1.3 | x | 0.9 | x | x | x
COc1ccc(NC(=O)CSc2c3c(nc4ccccc24)CCCC3)c(OC)c1 | 1880 | 25.6* | 1985* | 27.4* | 2200 | 16.7 | 25.8* | 13.5 | 16.7
N#Cc1ccccc1CSc1ccc(-c2nc3ccccc3[nH]2)cn1 | x | 22.2* | 1850 | 33.5* | x | 26.1* | 34.8* | 22.8* | 21.8
C(=N\Nc1nc2ccccc2[nH]1)/c1cccs1 | x | 14.8 | 1564 | 10.0 | x | 28.2* | 10.3 | 10.9 | 6.6
COc1ccc(C2=NN(CCC(=O)NCc3cccs3)C(=O)CC2)cc1 | 1787 | 6.5 | 1669 | 1.4 | 1980 | 6.0 | x | x | x
COc1ccc(CC2SC(=Nc3ccc(F)cc3)NC2=O)cc1 (stereo not given) | 1534 | 10.3 | 1593 | -8.9 | 1959 | 2.7 | x | x | x
O=C(c1ccco1)N1CCN(C(=O)c2cc(-c3ccncc3)nc3ccc(Br)cc23)CC1 | x | 8.9 | 1679 | 4.8 | x | 15.3 | x | x | x
NS(=O)(=O)c1ccc(N/C=C\C(=O)c2ccc(F)cc2)cc1 | 1596 | -2.5 | 1546 | -8.7 | 1676 | -1.9 | x | x | x
Cc1cc2nc(-c3ccc(SCC(=O)Nc4ccc(S(=O)(=O)N5CCCC5)cc4)nc3)[nH]c2cc1C | 3472* | 30.7* | 3000* | 38.6* | 3103* | 20.0 | 78.8* | 62.0* | 49.5*
COc1ccc(-c2csc3[nH]c(=S)n(-c4ccccc4)c(=O)c23)cc1OC | 2099* | 18.2 | 2183* | 24.9* | 2467* | 15.8 | 20.2 | 12.5 | 13.8
Cc1cccc(Nc2nn3c(=O)c4ccccc4nc3s2)c1 | x | 31.3* | 1736 | 2.1 | x | 37.1* | 27.4* | 16.6 | 14.8
Cc1ccc(/C=C/C(=O)Nc2ccc(N(C)C)cc2)o1 | 1522 | 25.4* | 1841 | 24.8* | 2095 | 15.1 | 9.2 | 5.7 | 3.5
CCn1c(=O)cc(SCC(=O)N2CCCCC2)c2ccccc21 | x | 43.7* | 2691* | 48.4* | x | 52.2* | 37.5* | 22.9* | 25.6*
CCCCCCCc1c(O)nc(SCCN2CCOCC2)[nH]c1=O | 1452 | 4.8 | 1484 | 11.1 | 1798 | 3.7 | x | x | x
CCn1c(=O)cc(SCC(=O)N2CCN(C)CC2)c2ccccc21 | x | 27.3* | 2120* | 33.8* | x | 39.8* | 30.0* | 19.9* | 20.7
C=CCOc1ccc(C2C(C(=O)c3ccco3)=C(O)C(=O)N2c2nnc(C)s2)cc1 (stereo not given) | 1863 | 14.3 | 2019* | 25.0* | 2094 | 14.4 | 25.8* | 24.0* | 16.2
Cc1ccnc(NC(=O)CSc2cc(=O)n(C)c3ccccc23)c1 | x | 74.5* | 3578* | 75.0* | x | 95.9* | 41.6* | 23.3* | 27.5*
N#Cc1cccc(NCC(=O)Nc2ccc3c(c2)OCCO3)c1 | 1414 | 4.1 | 1657 | 7.9 | 1692 | -0.4 | x | x | x
O=C(CSc1ncnc2c1oc1ccccc12)Nc1nccs1 | 1569 | 0.3 | 1614 | 14.3 | 1953 | 3.0 | x | x | x
COc1ccc(S(=O)(=O)Nc2ccc3c(c2)OCO3)cc1C | x | 4.4 | 1864 | 24.2* | x | 18.8 | 2.9 | -2.9 | 0.0
S=C(c1ccc(-c2cccc(Cl)c2)o1)N1CCOCC1 | 1464 | -2.3 | 1576 | 21.3 | 1854 | 1.3 | x | x | x
O=c1c2ccccc2c(-c2n[nH]c(=S)o2)nn1Cc1ccccc1 | 2375* | 23.4* | 2234* | 27.8* | 2576* | 15.8 | 48.7* | 42.1* | 30.9*
